This note sets out measurements from PubChem BioAssay (NCI).

Each structure is given as a SMILES string. The panel holds about 83,000 compounds, 20% with a hit somewhere; the sample as a whole holds those more often.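 Values shown are percent growth following 48 h exposure of cells in 96-well plates to a single concentration of compound; below 10 was considered active.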 Values without a mark were called inactive. Calls of active or inactive are those of the source.

Among the test systems are HCT-15 colon; HT29 colon; SNB-75 CNS; SNB-19 CNS; U251 CNS; PC-3 prostate; SK-MEL-5 melanoma; UACC-62 melanoma; LOX IMVI melanoma; SK-MEL-28 melanoma.
Holding throughout (assay): NCI-60 one-dose screen, 48 h (100 = growth as untreated, 0 = no growth, -100 = all killed)
Conditions in all cases: 10 µM unless noted

Turning to `COc1ccc2[nH]c(O)c(N=Nc3nc(-c4ccccc4)cs3)c2c1`, the growth in the test on HCT-15 colon is 24.9%; with HT29 colon it was 50.5%; in the test on SNB-75 CNS, -1.94% (active); with SNB-19 CNS, 20%; with U251 CNS, -31% (active); in the test with PC-3 prostate, 16%. Also, the growth with SK-MEL-5 melanoma is 68.8%; in the test on UACC-62 melanoma it was 30.8%; in the test with LOX IMVI melanoma, 14.3%; in the test with SK-MEL-28 melanoma, 45%.

With `COc1cc(C2CC(c3ccc(Cl)cc3)=Nc3c(N)nc(N)nc3N2)ccc1Oc1nc(Nc2ccc(F)cc2)nc(N(C)C)n1` (stereo not given), the growth with HCT-15 colon is 25.1%; in the test on HT29 colon, 14.3%; in the test with SNB-75 CNS, 33.7%; in the test on SNB-19 CNS, 47.7%; in the test with U251 CNS it was 45%; in the test on PC-3 prostate it was 21.9%. Also, the growth in the test with SK-MEL-5 melanoma is 17.9%; with UACC-62 melanoma, 84.4%; in the test on LOX IMVI melanoma, 16%; in the test with SK-MEL-28 melanoma it was 75.6%.

With `O=C(NC(=S)N1CCN(c2ncnc3c2cnn3-c2ccccc2)CC1)c1ccc(Br)cc1`, the growth in the test with HCT-15 colon is 58.3%; in the test with HT29 colon, 86.4%; with SNB-75 CNS, 7.89% (active); with SNB-19 CNS, 46.6%; with U251 CNS, 56.5%; with PC-3 prostate, 64.8%. The growth in the test on SK-MEL-5 melanoma is 75%; with UACC-62 melanoma, 60.6%; in the test on LOX IMVI melanoma, 41.1%; in the test on SK-MEL-28 melanoma it was 77.1%.

With `O=C(CSc1nc2sc3c(c2c(=O)n1-c1ccc(Cl)cc1)CCCC3)N/N=C/C=C/c1ccccc1`, the growth is -57.6% (active) in the test on HCT-15 colon; -19.3% (active) in the test with HT29 colon; -23.2% (active) in the test with SNB-75 CNS; 27% in the test on SNB-19 CNS; -76.4% (active) in the test on U251 CNS; -17.4% (active) in the test with PC-3 prostate. Further, the growth in the test with SK-MEL-5 melanoma was -95.2% (active); with UACC-62 melanoma, -79.9% (active); with LOX IMVI melanoma, 31.7%; with SK-MEL-28 melanoma it was -80.1% (active).

Take `Fc1ccc(N2CC(Cn3c(C(F)(F)F)cc4c(Cl)ncnc43)C2)c(F)c1`: the growth in the test on HCT-15 colon is -76.5% (active); in the test on HT29 colon, -59.4% (active); with SNB-75 CNS, 24.6%; in the test on SNB-19 CNS, -39.1% (active); in the test with U251 CNS, -26.6% (active); with PC-3 prostate it was 0.119% (active). Further, the growth in the test on SK-MEL-5 melanoma was 88.9%; in the test with UACC-62 melanoma, 6.55% (active); in the test with LOX IMVI melanoma, -93.6% (active); with SK-MEL-28 melanoma, -89.8% (active).

For the compound `O=C1c2cccc3c(N4CCN(c5ccccc5)CC4)ccc(c23)C(=O)N1c1cccc(-c2nn(-c3ccccc3)cc2-c2nc3ccccc3s2)c1`, the growth is 112% in the test with HCT-15 colon; 116% with HT29 colon; 98.1% in the test with SNB-75 CNS; 100% in the test on SNB-19 CNS; 100% in the test on U251 CNS; 85.9% with PC-3 prostate. Further, the growth with SK-MEL-5 melanoma is 99%; in the test on UACC-62 melanoma, 91.4%; in the test with LOX IMVI melanoma it was 94.5%; in the test on SK-MEL-28 melanoma, 104%.

As to `CCC(=O)c1cc(C(=O)OC)c2ccc3c4ccccc4ccc3n12`, the growth in the test on HCT-15 colon is 91.4%; with HT29 colon it was 73.3%; in the test with SNB-75 CNS, 47%; in the test with SNB-19 CNS, 66.9%; in the test with U251 CNS, 21.9%; with PC-3 prostate, 92.6%. Besides, the growth in the test with SK-MEL-5 melanoma was 93.8%; with UACC-62 melanoma it was 89.6%; in the test on LOX IMVI melanoma, 77.9%; with SK-MEL-28 melanoma it was 99.6%.

`COc1ccc(-c2cc(C(=O)N=Nc3c(O)[nH]c4ccc(Cl)cc34)c3ccccc3n2)cc1`: the growth in the test on HCT-15 colon is -42.2% (active); with HT29 colon, -17.3% (active); in the test on SNB-75 CNS, 62.9%; in the test on SNB-19 CNS, 23.5%; in the test with U251 CNS, -64.1% (active); in the test on PC-3 prostate, 48%. Moreover, the growth with SK-MEL-5 melanoma is 93%; in the test with UACC-62 melanoma it was 73.2%; in the test on LOX IMVI melanoma it was -29.8% (active); in the test on SK-MEL-28 melanoma, -6.34% (active).

For `C/C(=N\Nc1ccc(S(N)(=O)=O)cc1)c1cnn(-c2cc(=O)[nH]c3ccc(Br)cc23)c1C`, the growth in the test with HCT-15 colon is 91.2%; with HT29 colon it was 98.8%; in the test with SNB-75 CNS, 22%; with SNB-19 CNS, 46%; with U251 CNS, 37.9%; in the test with PC-3 prostate, 58.3%. For the same compound, the growth was 55% with SK-MEL-5 melanoma, 11.4% in the test on UACC-62 melanoma, 38.2% with LOX IMVI melanoma and 34.7% with SK-MEL-28 melanoma.

As to `NS(=O)(=O)c1ccc(Nc2nc(SCC(=O)c3ccc(F)cc3)nc3ccccc23)cc1`, the growth in the test on HCT-15 colon is 24.9%; with HT29 colon, 63.3%; in the test on SNB-75 CNS, 43.5%; in the test with SNB-19 CNS it was 54.8%; in the test with U251 CNS, 47.2%; with PC-3 prostate it was 43.1%. Moreover, the growth with SK-MEL-5 melanoma is 18.6%; in the test with UACC-62 melanoma it was 26.4%; in the test on LOX IMVI melanoma it was 20.7%; in the test with SK-MEL-28 melanoma, 55.6%.

Consider `COc1c2c(c(Br)c3c1C(CCc1ccccc1)N(C)CC3)OCO2` (stereo not given), for which the growth with HCT-15 colon is 24.6%; with HT29 colon, 16.5%; in the test with SNB-75 CNS, 63.8%; in the test with SNB-19 CNS it was 36.8%; with U251 CNS, 43.3%; with PC-3 prostate it was 41.3%. Moreover, the growth is 25.3% in the test with SK-MEL-5 melanoma, 16.3% with UACC-62 melanoma, 6% (active) with LOX IMVI melanoma and 19.2% in the test on SK-MEL-28 melanoma.

Consider `Cc1ccc(C(C(=O)NC2CCCCC2)N(Cc2ccccc2Cl)C(=O)c2ccc(CN3CCOCC3)o2)o1` (stereo not given), for which the growth in the test on HCT-15 colon is 98.3%; with HT29 colon, 95.4%; in the test with SNB-75 CNS, 80.2%; with SNB-19 CNS, 85.6%; in the test with U251 CNS, 103%; in the test with PC-3 prostate, 78.5%. Moreover, the growth with SK-MEL-5 melanoma was 83.4%; in the test on UACC-62 melanoma it was 66.2%; in the test with LOX IMVI melanoma, 87%; in the test on SK-MEL-28 melanoma it was 114%.

With `CS(=O)(=O)c1ccc(-n2nc(C(=O)NCc3ccccc3)cc2-c2ccc(Cl)cc2)cc1`, the growth is 66.3% in the test with HCT-15 colon; 74% with HT29 colon; 89.7% with SNB-75 CNS; 78.9% in the test with SNB-19 CNS; 80.7% in the test with U251 CNS; 75.5% in the test with PC-3 prostate. Moreover, the growth in the test with SK-MEL-5 melanoma is 71.5%; in the test with UACC-62 melanoma, 73.9%; in the test on LOX IMVI melanoma, 89.4%; in the test with SK-MEL-28 melanoma, 112%.
